Source: PubChem BioAssay AID651610 (Broad Institute, 2012)
Where “and” joins values, the source holds several entries; their conditions need not be identical. Identical values can stand only once. Screen size: about 360,000 compounds; about 3,900 (1.1%) were called active. Shown is part of a subset that was picked to be rich in actives. Values without a mark were called inactive.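 How the source made its calls: active means mean replicate inhibition score of at least 50 and every replicate individually at or above 50; inconclusive means only one of the two criteria met; inactive means mean below 50 and not all replicates reaching 50.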

assay: blockers of JRFL envelope-mediated fusion – HeLa-JRFL effector, CEM21 target cells, luciferase, primary screen (AID 651610); settings: HeLa-JRFL Env/CEM21 cell fusion, hits give high values; at 12.3 µM unless noted;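 further: 0% = plate neutral controls and 100% = maraviroc near 300 nM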

With CC(C)(C)c1ccc(CN2C(=O)CN=C(c3ccccc3)c3ccccc32)cc1 the inhibition was 86.8% (active).
In the case of CCCCCCCCCCCCn1ccc(=N)cc1, the inhibition is reported as 69% (active).
In the case of CCOC(=O)[C@@H]1[C@@H]2NC(=O)N[C@@]1(C)Oc1ccccc12, the inhibition is reported as -2.84% [at 16.7 µM] and -0.731% [at 16.7 µM].
In the case of CCC(C)(O)C(=O)OC1C(=O)OC2CC3C(C)=CC(=O)C(O)C3(C)C3C4(O)OCC23C1C(C)C4O (stereo not given), the inhibition is reported as 75.7% (active).

First: O=C1CC(=O)N(Cc2ccccc2)C(=O)N1CCCCCCN1C(=O)CC(=O)N(Cc2ccccc2)C1=O
Second: O=C(c1ccccc1)C(O)(CN1CCCCC1)c1ccccc1 (stereo not given)
The inhibition of the first is lower: -2.61% for the first, 8.44% for the second.

Going from O=S(=O)(c1ccccc1)N1CCC2CCNC2C1 (stereo not given) to CS(=O)(=O)N1CCC2CCNC2C1 (stereo not given), the inhibition rises from -11.9% to -7.16%.

Going from Cc1cc(N2CCNC[C@@H]2C)ccc1N1CC[C@H](O)C1 to CC(=O)C1(O)CCC2C3CCC4=C(Cl)C(=O)CCC4(C)C3CCC21C (stereo not given), the inhibition rises from 0.23% to 16.9%.

Compared with C[C@H](CO)N1C[C@H](C)[C@H](CN(C)C(=O)Oc2ccc3ccccc3c2)OCc2cnnn2CCCC1=O, C[C@@H]1CN([C@H](C)CO)C(=O)CCCn2cc(nn2)CO[C@@H]1CN(C)C(=O)Oc1cccc2ccccc12 is higher in inhibition: -15.9% [at 16.7 µM] for the first, 0.664% [at 16.7 µM] for the second.

Going from O=C(O)[C@@H]1[C@@H](CO)[C@@H]2Cn3c(ccc(-c4ccccc4F)c3=O)[C@H]1N2C(=O)c1cccnc1 to O=C(O)[C@H]1[C@H](CO)[C@H]2Cn3c(ccc(-c4ccccc4F)c3=O)[C@@H]1N2C(=O)c1cccnc1, the inhibition falls from 1.12% [at 16.7 µM] to -4.52% [at 16.7 µM].

In the case of COC(=O)C[C@@H]1CC[C@@H]2NC[C@@H](O)COC[C@H]2O1, the inhibition is reported as -11.9% [at 16.7 µM].
